Records with an inconclusive call do not appear. Values without a mark were called inactive. Calls come from the whole dose curve.
system: not listed separately; assay: Natriuretic polypeptide receptor (hNpr1) antagonism - Pilot counterscreen GloSensor control cell line (AID 1347045); conditions: HEK293 cGMP GloSensor cells, SNP-stimulated luminescence, 20 min; series mostly up to 38.3 µM; activity change, negative = inhibition: at the top concentration
In short: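 HEK293 cells carrying the GloSensor cGMP sensor (GIP/pGS-40F) were loaded with 2% GloSensor reagent for 2 h, exposed to compounds for 30 min, and then stimulated with 50 uM sodium nitroprusside for 20 min at room temperature.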
% is set by controls: 0 for no effect and ±100 for the full control effect.

| SMILES | activity change, negative = inhibition |
| --- | --- |
| O=C(O)C1=CCCNC1 | 2.32% |
| CC(C)C[C@H](NC(=O)[C@H](O)[C@H](N)Cc1ccccc1)C(=O)O | 3.56% |
| Cc1nc2n(c(=O)c1CCN1CCC(c3noc4cc(F)ccc34)CC1)CCCC2O (stereo unspecified) | 5.97% |
| CC1CNCCN1S(=O)(=O)c1cccc2cnccc12 (stereo unspecified) | 9.8% |
| O=C(O)C1CCNCC1 | 0.932% |
| NCCCCN | -3.94% |
| NC1(C(=O)O)CC1 | 0.525% |
| CN1CC(O)C(O)C(O)C1CO (stereo unspecified) | 5.05% |
| CCCCCCCCCC(=O)NC(CN1CCOCC1)[C@H](O)c1ccccc1 (stereo partly specified) | -1.95% |
| CCCCCCN(CCCCCC)C(=O)Cc1c(-c2ccc(F)cc2)[nH]c2ccccc12 | -3.47% |
| O=c1[nH]c2cc(Cl)ccc2c(O)c1-c1ccc(Oc2ccccc2)cc1 | -6.55% |
| Cc1cccc(C(=O)NCN2CCN(c3ccccc3C#N)CC2)c1 | -7.71% |
| O=c1[nH]c2ccccc2c2ccccc12 | -3.85% |
| Cc1cc(Cn2cnc3c2C[C@@H](C(=O)O)N(C(=O)C(c2ccccc2)c2ccccc2)C3)ccc1N | 6.17% |
| NCCCNCCCCNCCCN | 1.48% |
| CC(C)[C@@H]1CC[C@@H](C)C[C@@H]1P(=O)(c1ccccc1)c1ccccc1 | 10.8% |
| CCN(CC)CCOC(=O)c1cc(Cl)c(N)cc1OC | 11.3% |
| [N-]=[N+]=Nc1ccc(C(=O)CSC[C@H](NC(=O)CC[C@H](N)C(=O)O)C(=O)NCC(=O)O)cc1 | -10.1% |
| Cc1ccccc1/C=C/C1=NCCN1 | -1.75% |

| SMILES | activity change, negative = inhibition |
| --- | --- |
| NC(N)=NC(N)=Nc1ccccc1 | 6.59% |
| Cn1c(=O)c2c(nc(/C=C/c3cccc(Cl)c3)n2C)n(C)c1=O | 0.382% |
| Nc1ncnc2c1nc(Sc1ccc(Cl)cc1)n2[C@H]1OC2COP(=O)(O)O[C@@H]2C1O (stereo partly specified) | -1.71% |
| N[C@@H](Cc1ccc(O)c(I)c1)C(=O)O | 14.3% |
| CC(=O)NNC(=O)N1Cc2ccccc2Oc2ccc(Cl)cc21 | 12.6% |
| NCC(O)c1ccc(O)c(O)c1 (stereo unspecified) | 6.14% |
| c1ccc(C2CN3CCSC3=N2)cc1 (stereo unspecified) | -3.39% |
| Cc1cc2c(cc1Cl)N(C(=O)Nc1ccnc3ccccc13)CC2 | -19.7% |
| NCCNS(=O)(=O)c1cccc2c(Cl)cccc12 | -2.23% |
| NC(N)=N[C@@H](CCC(=O)O)C(=O)O | 2.01% |
| O=C(OCCN1CCOCC1)C1(c2ccccc2)CCCCC1 | 0.872% |
| CN(C)CCCc1cc(C(=O)Nc2ccc(-c3ccncc3)cc2)ccc1O | 0.542% |
| CC(=O)[C@H]1CCC2C3CC=C4C[C@@H](OS(=O)(=O)O)CC[C@]4(C)C3CC[C@@]21C (stereo partly specified) | 11.7% |
| N[C@H](C(=O)O)[C@H]1C[C@@H]1C(=O)O | 8.57% |
| Nc1ncnc2c1ncn2C1CCCO1 (stereo unspecified) | 0.634% |
| CNCCNS(=O)(=O)c1cccc2cnccc12 | -6.71% |
| CSC(N)=NCCC[C@H](N)C(=O)O | -3.15% |
| CC(C)NC[C@H](O)COc1ccc(CC(N)=O)cc1 | 5.16% |
| CSc1nc(N)c2ncn([C@@H]3O[C@H](COP(=O)(O)OP(=O)(O)O)C(O)[C@H]3O)c2n1 (stereo partly specified) | 3.74% |

biological target: Atrial natriuretic peptide receptor 1 (Homo sapiens) (UniProt P16066); assay: Natriuretic polypeptide receptor (hNpr1) antagonism - Pilot screen (AID 1347049); conditions: hNpr1 cells, antagonist mode cGMP read-out; series mostly up to 57.5 µM; activity change, negative = inhibition: at the top concentration;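 note: agonist-evoked cGMP luminescence read 20 min after hNppA addition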
In short: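 HEK293 cells expressing hNpr1 and GloSensor cGMP luciferase, 1500/well, loaded with 2% GloSensor reagent 2 h, compound 30 min at room temperature; luminescence read before and 20 min after 0.1 nM hNppA stimulation.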

Atrial natriuretic peptide receptor 1 (Homo sapiens), sequence (P16066 whole entry, looked up): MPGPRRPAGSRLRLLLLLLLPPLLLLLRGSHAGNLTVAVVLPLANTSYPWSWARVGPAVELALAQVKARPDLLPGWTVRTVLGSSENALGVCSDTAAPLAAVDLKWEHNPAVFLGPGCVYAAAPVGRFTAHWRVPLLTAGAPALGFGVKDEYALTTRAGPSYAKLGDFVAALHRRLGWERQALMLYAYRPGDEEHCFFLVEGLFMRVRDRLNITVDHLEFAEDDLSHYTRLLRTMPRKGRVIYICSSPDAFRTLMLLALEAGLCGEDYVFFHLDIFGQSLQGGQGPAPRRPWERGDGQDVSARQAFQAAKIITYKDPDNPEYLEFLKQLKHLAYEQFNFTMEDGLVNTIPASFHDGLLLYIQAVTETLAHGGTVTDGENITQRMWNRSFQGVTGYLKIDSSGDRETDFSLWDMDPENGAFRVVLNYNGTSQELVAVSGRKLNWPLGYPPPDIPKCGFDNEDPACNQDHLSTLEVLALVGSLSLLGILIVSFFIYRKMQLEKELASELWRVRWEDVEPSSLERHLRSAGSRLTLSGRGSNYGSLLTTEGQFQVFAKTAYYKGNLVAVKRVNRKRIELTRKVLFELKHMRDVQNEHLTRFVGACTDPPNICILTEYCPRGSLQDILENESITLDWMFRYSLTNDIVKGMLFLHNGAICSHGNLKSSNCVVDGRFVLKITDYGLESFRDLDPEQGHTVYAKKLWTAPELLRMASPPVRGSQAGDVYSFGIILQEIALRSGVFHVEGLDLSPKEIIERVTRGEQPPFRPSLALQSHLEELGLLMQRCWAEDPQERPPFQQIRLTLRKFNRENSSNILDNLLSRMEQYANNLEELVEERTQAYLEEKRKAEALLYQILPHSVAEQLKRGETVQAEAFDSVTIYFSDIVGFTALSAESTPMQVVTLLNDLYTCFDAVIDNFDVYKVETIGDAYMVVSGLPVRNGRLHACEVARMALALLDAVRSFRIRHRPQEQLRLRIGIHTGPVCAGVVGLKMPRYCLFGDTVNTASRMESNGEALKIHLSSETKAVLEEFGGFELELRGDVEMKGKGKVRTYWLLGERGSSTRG

| SMILES | activity change, negative = inhibition |
| --- | --- |
| O=C(O)C1=CCCNC1 | 13.9% |
| CC(C)C[C@H](NC(=O)[C@H](O)[C@H](N)Cc1ccccc1)C(=O)O | -1.89% |
| Cc1nc2n(c(=O)c1CCN1CCC(c3noc4cc(F)ccc34)CC1)CCCC2O (stereo unspecified) | -4.72% |
| CC1CNCCN1S(=O)(=O)c1cccc2cnccc12 (stereo unspecified) | 2.27% |
| O=C(O)C1CCNCC1 | 9.45% |
| NCCCCN | 13% |
| NC1(C(=O)O)CC1 | 6.74% |
| CN1CC(O)C(O)C(O)C1CO (stereo unspecified) | 4.78% |
| CCCCCCCCCC(=O)NC(CN1CCOCC1)[C@H](O)c1ccccc1 (stereo partly specified) | -1.11% |
| CCCCCCN(CCCCCC)C(=O)Cc1c(-c2ccc(F)cc2)[nH]c2ccccc12 | -7.51% |
| O=c1[nH]c2cc(Cl)ccc2c(O)c1-c1ccc(Oc2ccccc2)cc1 | -0.698% |
| Cc1cccc(C(=O)NCN2CCN(c3ccccc3C#N)CC2)c1 | -0.315% |
| O=c1[nH]c2ccccc2c2ccccc12 | 1.66% |
| Cc1cc(Cn2cnc3c2C[C@@H](C(=O)O)N(C(=O)C(c2ccccc2)c2ccccc2)C3)ccc1N | 6.97% |
| NCCCNCCCCNCCCN | -1.96% |
| CC(C)[C@@H]1CC[C@@H](C)C[C@@H]1P(=O)(c1ccccc1)c1ccccc1 | 9.04% |
| CCN(CC)CCOC(=O)c1cc(Cl)c(N)cc1OC | 1.12% |
| [N-]=[N+]=Nc1ccc(C(=O)CSC[C@H](NC(=O)CC[C@H](N)C(=O)O)C(=O)NCC(=O)O)cc1 | 5.41% |
| Cc1ccccc1/C=C/C1=NCCN1 | 4.03% |

| SMILES | activity change, negative = inhibition |
| --- | --- |
| NC(N)=NC(N)=Nc1ccccc1 | 2.76% |
| Cn1c(=O)c2c(nc(/C=C/c3cccc(Cl)c3)n2C)n(C)c1=O | -3.54% |
| Nc1ncnc2c1nc(Sc1ccc(Cl)cc1)n2[C@H]1OC2COP(=O)(O)O[C@@H]2C1O (stereo partly specified) | 1.12% |
| N[C@@H](Cc1ccc(O)c(I)c1)C(=O)O | 14.1% |
| CC(=O)NNC(=O)N1Cc2ccccc2Oc2ccc(Cl)cc21 | 11.5% |
| NCC(O)c1ccc(O)c(O)c1 (stereo unspecified) | 0.512% |
| c1ccc(C2CN3CCSC3=N2)cc1 (stereo unspecified) | 3.12% |
| Cc1cc2c(cc1Cl)N(C(=O)Nc1ccnc3ccccc13)CC2 | 2.75% |
| NCCNS(=O)(=O)c1cccc2c(Cl)cccc12 | 6.08% |
| NC(N)=N[C@@H](CCC(=O)O)C(=O)O | 10.6% |
| O=C(OCCN1CCOCC1)C1(c2ccccc2)CCCCC1 | 7.93% |
| CN(C)CCCc1cc(C(=O)Nc2ccc(-c3ccncc3)cc2)ccc1O | -5.11% |
| CC(=O)[C@H]1CCC2C3CC=C4C[C@@H](OS(=O)(=O)O)CC[C@]4(C)C3CC[C@@]21C (stereo partly specified) | 1.03% |
| N[C@H](C(=O)O)[C@H]1C[C@@H]1C(=O)O | -9.98% |
| Nc1ncnc2c1ncn2C1CCCO1 (stereo unspecified) | 3.34% |
| CNCCNS(=O)(=O)c1cccc2cnccc12 | 11.5% |
| CSC(N)=NCCC[C@H](N)C(=O)O | 14.3% |
| CC(C)NC[C@H](O)COc1ccc(CC(N)=O)cc1 | 3.5% |
| CSc1nc(N)c2ncn([C@@H]3O[C@H](COP(=O)(O)OP(=O)(O)O)C(O)[C@H]3O)c2n1 (stereo partly specified) | -0.494% |

Reference: PubChem BioAssay (NCATS)
